PubChem BioAssay (NCATS)
Records with an inconclusive call do not appear. A call without a number means that no potency is given here. Values without a mark were called inactive. Activity calls are given as the source filed them. The call rests on the fitted dose curve; in most records, active means well fitted curve in the direction sought with a large enough effect; inconclusive means small, poorly fitted or top-dose-only effect, or another doubt; inactive means no such curve, though single readings can be large; an effect the other way counts as inactive or inconclusive.

Experiments:
[1] = target: ATP-dependent 6-phosphofructokinase (Trypanosoma brucei brucei) (UniProt O15648); test: qHTS Assay to Find Inhibitors of T. brucei phosphofructokinase: hit validation (AID 492961);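 further: luminescence reports ADP formed as PFK phosphorylates fructose-6-phosphate with ATP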
Outline: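 Measures ADP output of PFK (1.25 nM) at 0.1 mM ATP, 0.5 mM F6P, pH 8.0 TEA buffer with 5 mM MgCl2. No-enzyme wells define full inhibition; uninhibited enzyme wells define zero.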

[2] = target: Luciferin 4-monooxygenase (Photinus pyralis) (UniProt P08659); test: Biochemical firefly luciferase enzyme assay for NPC (AID 624030);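 further: purified P. pyralis luciferase at 10 nM with luciferin and ATP substrate; nearly all actives have a fitted effect of over 70% in size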
Outline: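 Direct inhibition of firefly luciferase enzyme (10 nM final, 50 mM Tris Acetate) assessed by luminescence within 5 minutes. Percent activity scaled between DMSO and PTC124 positive control, with concentration-effect curves classified by fit quality and response.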

[3] = qHTS profiling for inhibitors of Plasmodium falciparum proliferation (AID 504749); further: nearly all actives have a fitted effect of over 60% in size; further: potency means the concentration at half of the fitted maximal effect; conditions: P. falciparum in erythrocytes, SYBR Green DNA, 72 h, at 28.7 µM (top of the series)
Outline: (§1)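 Three-day growth assay of blood-stage parasites in erythrocytes (0.3% parasitemia, 2.5% hematocrit) at 37 C, 5% CO2, quantified by SYBR Green DNA staining after overnight detergent lysis.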

CP203 = test: as above; conditions: P. falciparum in erythrocytes, SYBR Green DNA, 72 h; series mostly up to 28.7 µM
Outline: as §1

CP262 = test: as above; conditions: P. falciparum in erythrocytes, SYBR Green DNA, 72 h; series mostly up to 28.7 µM
Outline: as §1

CP286 = test: as above; conditions: P. falciparum in erythrocytes, SYBR Green DNA, 72 h; series mostly up to 28.7 µM
Outline: as §1

Dd2 = test: as above; conditions: P. falciparum in erythrocytes, SYBR Green DNA, 72 h; series mostly up to 28.7 µM
Outline: as §1

FAB9 = test: as above; conditions: P. falciparum in erythrocytes, SYBR Green DNA, 72 h; series mostly up to 28.7 µM
Outline: as §1

PC49 = test: as above; conditions: P. falciparum in erythrocytes, SYBR Green DNA, 72 h; series mostly up to 28.7 µM
Outline: as §1

CP192 = test: as above; conditions: P. falciparum in erythrocytes, SYBR Green DNA, 72 h; series mostly up to 28.7 µM
Outline: as §1

CP201 = test: as above; conditions: P. falciparum in erythrocytes, SYBR Green DNA, 72 h; series mostly up to 28.7 µM
Outline: as §1

CP269 = test: as above; conditions: P. falciparum in erythrocytes, SYBR Green DNA, 72 h; series mostly up to 28.7 µM
Outline: as §1

CP315 = test: as above; conditions: P. falciparum in erythrocytes, SYBR Green DNA, 72 h; series mostly up to 28.7 µM
Outline: as §1

CP325 = test: as above; conditions: P. falciparum in erythrocytes, SYBR Green DNA, 72 h; series mostly up to 28.7 µM
Outline: as §1

CP329 = test: as above; conditions: P. falciparum in erythrocytes, SYBR Green DNA, 72 h; series mostly up to 28.7 µM
Outline: as §1

[4] = qHTS for Inhibitors of Plasmodium falciparum (DD2) proliferation (AID 504314);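 further: parasite DNA measured by SYBR Green fluorescence after red cell lysis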
Outline: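 Quantitative HTS growth inhibition: SYBR Green I binding to parasite DNA after 72 h drug exposure of infected erythrocytes (0.3% parasitemia, 2.5% hematocrit). Signals normalized per plate to inhibitor and vehicle wells.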

[5] = qHTS for Inhibitors of Plasmodium falciparum (GB4) proliferation (AID 504315); further: nearly all actives have a fitted effect of over 50% in size; further: potency means the concentration at half of the fitted maximal effect
Outline: (§2)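 Erythrocytes infected with P. falciparum line (0.3% parasitemia, 2.5% hematocrit final) incubated with compounds 72 h at 37 °C, 5% CO2; SYBR Green lysis buffer added, fluorescence read next day. Normalized to 0.29 uM artemisinin and DMSO.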

[6] = qHTS for Inhibitors of Plasmodium falciparum (7G8) proliferation (AID 504316); further: nearly all actives have a fitted effect of over 65% in size; further: potency means the concentration at half of the fitted maximal effect
Outline: as §2

[7] = qHTS for Inhibitors of Plasmodium falciparum (HB3) proliferation (AID 504318); further: nearly all actives have a fitted effect of over 60% in size
Outline: as §2

Chain of Luciferin 4-monooxygenase (Photinus pyralis) (P08659 whole entry, looked up): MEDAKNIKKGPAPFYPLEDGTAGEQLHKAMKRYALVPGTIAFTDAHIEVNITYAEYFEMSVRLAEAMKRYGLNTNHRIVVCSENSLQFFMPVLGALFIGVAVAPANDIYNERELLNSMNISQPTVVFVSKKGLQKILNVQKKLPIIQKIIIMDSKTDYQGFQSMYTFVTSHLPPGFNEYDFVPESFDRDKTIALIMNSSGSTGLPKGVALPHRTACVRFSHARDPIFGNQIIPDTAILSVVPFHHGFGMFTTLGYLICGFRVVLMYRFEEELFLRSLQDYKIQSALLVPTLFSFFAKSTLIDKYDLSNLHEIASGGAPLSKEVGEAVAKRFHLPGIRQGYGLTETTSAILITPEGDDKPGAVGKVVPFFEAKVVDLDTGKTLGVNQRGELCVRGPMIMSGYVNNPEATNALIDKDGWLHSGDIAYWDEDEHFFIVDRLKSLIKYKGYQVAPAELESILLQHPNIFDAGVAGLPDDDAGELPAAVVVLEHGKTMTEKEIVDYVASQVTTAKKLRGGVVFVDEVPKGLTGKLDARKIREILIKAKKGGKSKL
Chain of ATP-dependent 6-phosphofructokinase (Trypanosoma brucei brucei) (O15648 whole entry, looked up): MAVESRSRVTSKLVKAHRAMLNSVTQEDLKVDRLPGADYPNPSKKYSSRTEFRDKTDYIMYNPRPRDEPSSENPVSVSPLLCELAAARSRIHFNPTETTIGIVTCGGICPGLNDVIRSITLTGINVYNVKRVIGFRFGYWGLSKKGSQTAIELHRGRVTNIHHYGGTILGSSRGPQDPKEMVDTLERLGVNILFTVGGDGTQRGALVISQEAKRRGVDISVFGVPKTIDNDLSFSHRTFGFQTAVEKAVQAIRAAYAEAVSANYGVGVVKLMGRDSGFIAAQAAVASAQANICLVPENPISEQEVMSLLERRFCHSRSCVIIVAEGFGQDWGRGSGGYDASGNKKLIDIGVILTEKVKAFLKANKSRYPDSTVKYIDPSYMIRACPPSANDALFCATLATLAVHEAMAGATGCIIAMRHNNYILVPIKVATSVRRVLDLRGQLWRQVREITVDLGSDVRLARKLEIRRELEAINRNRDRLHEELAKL

Q: With `C[C@H](CN1c2ccccc2Sc2cccnc21)N(C)C` as the compound, how does the Potency [1] read?
A: Its Potency is “inactive”.

Q: What about the Potency [2] of the same compound?
A: Its Potency is “inactive”.

Q: What about the activity, negative = inhibition ([3]; parasite line A) of the same compound?
A: Its activity, negative = inhibition is -16.9%.

Q: And the activity, negative = inhibition ([3]; parasite line B)?
A: The activity, negative = inhibition was -1.99%.

Q: And the Potency (CP203)?
A: Its Potency is 13500 nM (active).

Q: And the Potency (CP262)?
A: The Potency was “inactive”.

Q: And the Potency (CP286)?
A: Its Potency is 4470 nM (active).

Q: What about the Potency (Dd2) of the same compound?
A: Its Potency is 4470 nM (active).

Q: And the Potency (FAB9)?
A: The Potency was “inactive”.

Q: What about the Potency (PC49) of the same compound?
A: The Potency was “inactive”.

Q: Which Potency [1] does the source give for `C=C1CCC(O)C/C1=C/C=C1\CCC[C@]2(C)[C@@H]([C@H](C)/C=C/[C@H](C)C(C)C)CC[C@@H]12` (stereo partly drawn) here?
A: The Potency was “inactive”.

Q: And the Potency [2]?
A: The Potency was “inactive”.

Q: And the Potency (CP192)?
A: The Potency was “inactive”.

Q: What about the Potency (CP201) of the same compound?
A: Its Potency is “inactive”.

Q: And the Potency (CP203)?
A: The Potency was “inactive”.

Q: What about the Potency (CP262) of the same compound?
A: Its Potency is “inactive”.

Q: What about the Potency (CP269) of the same compound?
A: Its Potency is “inactive”.

Q: And the Potency (CP286)?
A: The Potency was “inactive”.

Q: And the Potency (CP315)?
A: The Potency was “inactive”.

Q: And the Potency (CP325)?
A: The Potency was “inactive”.

Q: What about the Potency (CP329) of the same compound?
A: Its Potency is “inactive”.

Q: And the Potency (FAB9)?
A: The Potency was “inactive”.

Q: With `COC(=O)C1=C(C(=O)OC)[C@@H]2N(C)c3ccccc3[C@@]23C[C@@H](C(=O)OC)N(S(=O)(=O)c2ccc(C(F)(F)F)cc2)C3=N1` as the compound, how does the Potency [4] read?
A: The Potency was “inactive”.

Q: What about the Potency [5] of the same compound?
A: The Potency was 2130 nM (active).

Q: With `COC(=O)C1=C(C(=O)OC)[C@@H]2Nc3ccccc3[C@@]23C[C@@H](C(=O)OC)N(S(=O)(=O)c2ccc(Br)cc2)C3=N1` as the compound, how does the Potency [4] read?
A: Its Potency is “inactive”.

Q: And the Potency [5]?
A: Its Potency is 1900 nM (active).

Q: Which Potency [4] does the source give for `CC(=O)C1=C(C)N(Cc2ccccc2)C(=O)N[C@H]1c1cccc(F)c1` here?
A: Its Potency is “inactive”.

Q: What about the Potency [5] of the same compound?
A: The Potency was “inactive”.

Q: What about the Potency [6] of the same compound?
A: Its Potency is “inactive”.

Q: With `CC#CCN1c2ccccc2[C@]23C[C@@H](C(=O)OC)N(S(=O)(=O)c4ccc(C(F)(F)F)cc4)C2=NC(C(=O)OC)=C(C(=O)OC)[C@H]13` as the compound, how does the Potency [4] read?
A: Its Potency is “inactive”.

Q: What about the Potency [5] of the same compound?
A: Its Potency is 1900 nM (active).

Q: Which results are given for `CC#CCN1c2ccccc2[C@]23C[C@@H](C(=O)OC)N(S(=O)(=O)c4ccc(C)cc4)C2=NC(C(=O)OC)=C(C(=O)OC)[C@H]13`?
A: Potency [4]: inactive; Potency [5]: 1690 nM (active)

Q: Which Potency [4] does the source give for `CC#CCN1c2ccccc2[C@]23C[C@@H](C(=O)OC)N(C(=O)C4CCC4)C2=NC(C(=O)OC)=C(C(=O)OC)[C@H]13` here?
A: Its Potency is “inactive”.

Q: Which Potency [4] does the source give for `CCN1C(=O)N[C@@H](c2cccc(C(F)(F)F)c2)[C@@H](C(=O)OC)[C@H]1C` here?
A: The Potency was “inactive”.

Q: And the Potency [5]?
A: Its Potency is “inactive”.

Q: And the Potency [6]?
A: The Potency was “inactive”.

Q: And the Potency [7]?
A: Its Potency is “inactive”.

Q: What does the source list for `C=CC[C@]1(C(=O)OC)C=C[C@H](C)[C@@H](c2ccccc2)N1C(=O)C(F)(F)F`?
A: Potency [4]: inactive; Potency [5]: inactive; Potency [6]: inactive

Q: For `CCOC(=O)CN1C(=O)N[C@@H](CCc2ccccc2)C(C(C)=O)=C1C`, which Potency [4] is on record?
A: The Potency was “inactive”.

Q: And the Potency [5]?
A: Its Potency is “inactive”.

Q: And the Potency [6]?
A: The Potency was “inactive”.

Q: And the Potency [7]?
A: Its Potency is “inactive”.

Q: Which Potency [4] does the source give for `CC#CCN1c2ccccc2[C@]23C[C@@H](C(=O)OC)N(S(=O)(=O)c4ccc(Br)cc4)C2=NC(C(=O)OC)=C(C(=O)OC)[C@H]13` here?
A: The Potency was “inactive”.

Q: And the Potency [5]?
A: The Potency was 1690 nM (active).

Q: And the Potency [6]?
A: The Potency was 1900 nM (active).

Q: Which Potency [4] does the source give for `COC(=O)C1=C(C(=O)OC)[C@@H]2N(Cc3ccccc3)c3ccccc3[C@@]23C[C@@H](C(=O)OC)N(C(=O)NCCBr)C3=N1` here?
A: The Potency was “inactive”.

Q: And the Potency [5]?
A: The Potency was “inactive”.

Q: And the Potency [6]?
A: Its Potency is “inactive”.

Q: With `C=CCN1c2ccccc2[C@]23C[C@@H](C(=O)OC)N(S(=O)(=O)c4ccc(C(F)(F)F)cc4)C2=NC(C(=O)OC)=C(C(=O)OC)[C@H]13` as the compound, how does the Potency [4] read?
A: The Potency was “inactive”.

Q: Which Potency [4] does the source give for `CCN1C(=O)N[C@@H](c2ccc(Br)cc2)C(C(C)=O)=C1C` here?
A: Its Potency is “inactive”.

Q: And the Potency [5]?
A: The Potency was “inactive”.

Q: What about the Potency [6] of the same compound?
A: Its Potency is “inactive”.

Q: And the Potency [7]?
A: Its Potency is “inactive”.

Q: With `CCN1C(=O)N[C@H](c2ccccc2)C(C(C)=O)=C1C` as the compound, how does the Potency [4] read?
A: Its Potency is “inactive”.

Q: What about the Potency [5] of the same compound?
A: The Potency was “inactive”.

Q: What about the Potency [6] of the same compound?
A: The Potency was “inactive”.

Q: What about the Potency [7] of the same compound?
A: The Potency was “inactive”.

Q: For `COC(=O)C1=C(C(=O)OC)[C@@H]2Nc3ccccc3[C@@]23C[C@@H](C(=O)OC)N(S(=O)(=O)c2ccc([N+](=O)[O-])cc2)C3=N1`, which Potency [4] is on record?
A: The Potency was “inactive”.

Q: With `CCCCc1nc2c(c3c1C[C@H](C)OC3)CN(C(=O)N[C@H](C(=O)OC)C(C)C)CC2` as the compound, how does the Potency [4] read?
A: The Potency was “inactive”.

Q: What about the Potency [5] of the same compound?
A: The Potency was “inactive”.

Q: What about the Potency [6] of the same compound?
A: Its Potency is 1350 nM (active).

Q: What does the source list for `C=CCN1C=C2C(=O)C(C)(OC(=O)C3CCCC3)C(=O)C(c3ccccc3)=C2C=C1CCCC(=O)OC` (stereo not drawn)?
A: Potency [4]: inactive; Potency [5]: inactive; Potency [6]: inactive; Potency [7]: inactive
